HT1080NT lethal – qHTS for induction of synthetic lethality in tumor cells producing 2HG: qHTS for the HT-1080-NT fibrosarcoma cell line; HT-1080-NT fibrosarcoma viability, CellTiter-Glo ATP luminescence, 48 h; Potency, µM (highest dose often 46.1 µM), inactives show at the top dose activity, negative = less viability, most hits filed as cytotoxic; 360,000 tested, 1.6% active; AID 686970, 2013;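 further: NT is the 2HG producing partner of a matched IDH1 knockdown line; 0% = DMSO-treated cells and -100% = media-only wells without cells; nearly all actives have a fitted effect of over 55% in size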
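HT-1080-NT; 750 cells/well; 5% FBS RPMI; 48 h compound, 37 degrees C; CellTiter-Glo luminescence; curve fitting and curve-class assignment.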
HT1080 IDH1KD tx – qHTS for induction of synthetic lethality in tumor cells producing 2HG: qHTS for the HT-1080-IDH1KD cell line. HT-1080 IDH1 knockdown viability, ATP luminescence, 48 h. Potency, µM (doses to about 46.1 µM), without a hit: at the top dose activity, negative = toxicity, usual class: cytotoxic. 360,000 tested, 2% active;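 further: 0% = DMSO wells and -100% = cell-free medium wells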
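% activity derives from luminescence (CellTiter-Glo), normalised to DMSO and no-cell wells. HT-1080-IDH1KD cells, 750/well, had 48 h compound exposure at 37 °C.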
KB-V1 MDR tox – qHTS assay for MDR1-selective chemotherapeutics: Primary screen using the drug-selected MDR subline cells KB-V1; 400,000 tested, 3.4% active; Potency, µM (top dose mostly 46.1 µM), hits mostly cytotoxic; KB-V1 MDR cells viability, CellTiter-Glo, 72 h; AID 1347076, 2019; further: on the % scale 0 is the no-effect control and ±100 the full control effect; nearly all actives have a fitted effect of over 60% in size
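Potencies derive from concentration-effect curves fitted to normalized luminescence (CellTiter-Glo) of KB-V1 cells treated for 72 h at 37 degrees C in phenol-red-free DMEM containing 10% FBS.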
MCF10A rerep – A quantitative high throughput screen for small molecules that induce DNA re-replication in MCF 10a normal breast cells | MCF 10A DNA re-replication, Hoechst nuclear intensity, 48 h | Potency, µM (titrated, usually from 46.1 µM), without a hit: top-dose activity, positive = re-replication, actives largely listed as activators | 350,000 tested, 2.9% active; further: % of control where 0% means no effect; nearly all actives have a fitted effect of over 50% in size
KB-3-1 cytotox – qHTS assay for MDR1-selective chemotherapeutics: Primary screen using the parental adenocarcinoma cell KB-3-1; KB-3-1 viability, CellTiter-Glo ATP luminescence, 72 h; Potency, µM (doses to about 46.1 µM), hits mostly cytotoxic; 400,000 tested, 1.4% active; AID 1347075, 2019; further: on the % scale 0 is the no-effect control and ±100 the full control effect; nearly all actives have a fitted effect of over 60% in size
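Using CellTiter-Glo luminescence, growth of non-resistant KB-3-1 adenocarcinoma cells is assessed 72 h after pin-tool compound addition at 37 °C. Normalized responses across the concentration series yield fitted curves.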
SW480 rerep – A quantitative high throughput screen for small molecules that induce DNA re-replication in SW480 colon adenocarcinoma cells; SW480 DNA re-replication, Hoechst DNA content imaging, 48 h; Potency, µM (series often up to 46.1 µM), inactives show at the highest dose re-replication activation, usual class: activators; 340,000 tested, 1.8% active; further: % of control where 0% means no effect; nearly all actives have a fitted effect of over 55% in size
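Readout is total intensity of Hoechst-stained nuclei, excited at 405 nm and collected at 500-530 nm. Compound treatment lasted 48 hr at 37 C in 5% CO2 before staining.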
Starred values were filed as active, the others as inactive; [ ] = dose if it differs, or a comment. Hits are enriched below; roughly 8% of the tested compounds scored in any of these assays. The call rests on the fitted dose curve; in most records, active means well fitted curve in the direction sought with a large enough effect; inconclusive means small, poorly fitted or top-dose-only effect, or another doubt; inactive means no such curve, though single readings can be large; an effect the other way counts as inactive or inconclusive. Potency means the concentration at half of the fitted maximal effect.

Results for COC(=O)c1c(NC(NC(=O)C(C)C)C(Cl)(Cl)Cl)sc2c1CCC2 (stereo not given) ?
HT1080NT lethal: -22%; HT1080 IDH1KD tx: -26%; KB-V1 MDR tox: inactive; MCF10A rerep: inconclusive; KB-3-1 cytotox: inactive; SW480 rerep: 14%

Results for CCOCCCNC(=O)c1cc2c(-c3ccc(Cl)cc3)nn(C)c2s1 ?
HT1080NT lethal: -1%; HT1080 IDH1KD tx: inconclusive; KB-V1 MDR tox: inactive; MCF10A rerep: 9%; KB-3-1 cytotox: inactive; SW480 rerep: 18%

Results for Cc1cc(C)n(-c2ccc(C(=O)N3CCc4ccccc43)cc2)n1 ?
HT1080NT lethal: -12%; HT1080 IDH1KD tx: -10%; KB-V1 MDR tox: inconclusive; MCF10A rerep: 6%; KB-3-1 cytotox: inconclusive; SW480 rerep: 3%

What do the screens show for `COc1ccc(NC(=O)C2CC(=O)N(Cc3ccc(C)cc3)C2)cc1S(=O)(=O)N1CCCCC1` (stereo not given)?
HT1080NT lethal: 2%; HT1080 IDH1KD tx: 0%; KB-V1 MDR tox: inactive; MCF10A rerep: 13%; KB-3-1 cytotox: inactive; SW480 rerep: -19%

What do the screens show for `OC(c1ccccc1)c1ncc(-c2ccc(Oc3ccccc3)cc2)[nH]1` (stereo not given)?
HT1080NT lethal: inconclusive; HT1080 IDH1KD tx: -27%; KB-V1 MDR tox: inactive; KB-3-1 cytotox: inactive

Results for COc1ccc(S(=O)(=O)N2CCc3ccccc32)cc1C(=O)NCCc1ccc(S(N)(=O)=O)cc1 ?
HT1080NT lethal: 5%; HT1080 IDH1KD tx: 3%; KB-V1 MDR tox: inactive; MCF10A rerep: -2%; KB-3-1 cytotox: inactive; SW480 rerep: -10%

How did Cc1ccc(N(CC(=O)Nc2cc(C)cc(C)c2)S(=O)(=O)c2c(C)noc2C)cc1 do in these assays?
HT1080NT lethal: 18µM*; HT1080 IDH1KD tx: inconclusive; KB-V1 MDR tox: inconclusive; MCF10A rerep: inconclusive; KB-3-1 cytotox: inconclusive; SW480 rerep: inconclusive

How did O=C(NNc1ccc([N+](=O)[O-])cc1[N+](=O)[O-])c1ccco1 do in these assays?
HT1080NT lethal: 18µM*; HT1080 IDH1KD tx: inconclusive; KB-V1 MDR tox: inactive; MCF10A rerep: 9%; KB-3-1 cytotox: inconclusive; SW480 rerep: -1%

How did CCOc1ccc(CCNC(=O)Cn2c(-c3cccs3)cc3cc(F)ccc32)cc1OCC do in these assays?
KB-V1 MDR tox: inconclusive; KB-3-1 cytotox: 6.5µM*

How did O=C(NCC(c1cccs1)S(=O)(=O)c1ccccc1)c1ccc(C(F)(F)F)cc1 (stereo not given) do in these assays?
KB-V1 MDR tox: inactive; KB-3-1 cytotox: inactive

What do the screens show for `COCCOC(=O)c1[nH]c2c(c1C)C(=O)CC(c1ccco1)C2` (stereo not given)?
HT1080NT lethal: 2.3µM*; HT1080 IDH1KD tx: 1.6µM*; KB-V1 MDR tox: 1.2µM*; MCF10A rerep: 8.2µM*; KB-3-1 cytotox: 1.2µM*; SW480 rerep: 1µM*

Results for O=C(Nc1ccncc1)c1cc(-c2cccc(Br)c2)nc2ccccc12 ?
HT1080NT lethal: inconclusive; HT1080 IDH1KD tx: inconclusive; KB-V1 MDR tox: inconclusive; MCF10A rerep: 16µM*; KB-3-1 cytotox: 21µM*; SW480 rerep: 8%

How did Cn1ccsc1=NC(=O)c1ccc(OC(F)(F)F)cc1 do in these assays?
HT1080NT lethal: -12%; HT1080 IDH1KD tx: inconclusive; KB-V1 MDR tox: inactive; MCF10A rerep: 7%; KB-3-1 cytotox: inactive; SW480 rerep: 0%

What do the screens show for `Cc1ccc(Cc2c(-c3ccco3)nc3ccc(C)cn23)cc1`?
HT1080NT lethal: -18%; HT1080 IDH1KD tx: -29%; KB-V1 MDR tox: inactive; KB-3-1 cytotox: inactive

How did Cc1noc(C)c1COc1ccc(CC(=O)NCc2ccccc2)cc1 do in these assays?
HT1080NT lethal: inconclusive; HT1080 IDH1KD tx: 1.2µM*; KB-V1 MDR tox: inconclusive; MCF10A rerep: 5.8µM*; KB-3-1 cytotox: inconclusive; SW480 rerep: inconclusive

How did COCc1ccc(-c2c(-c3cc(OC)cc(OC)c3)oc(=O)c3cc(OC)c(OC)cc23)cc1 do in these assays?
HT1080NT lethal: 5%; HT1080 IDH1KD tx: 2%; KB-V1 MDR tox: inactive; MCF10A rerep: 2%; KB-3-1 cytotox: inactive; SW480 rerep: -10%[9.22 µM]

How did Clc1ccc(-c2nn3c(-c4cc(-c5ccccc5)n[nH]4)nnc3s2)cc1 do in these assays?
KB-V1 MDR tox: inconclusive; KB-3-1 cytotox: inactive

Results for O=C(CN1C(=O)C2CCCCN2c2ccc(C(=O)N3CCCC3)cc21)NCc1cccc(Cl)c1 (stereo not given) ?
KB-V1 MDR tox: inactive; KB-3-1 cytotox: inactive

How did COc1ccc(Cl)cc1NC(=O)CC(=O)Nc1cc(Cl)ccc1OC do in these assays?
HT1080NT lethal: -20%; HT1080 IDH1KD tx: inconclusive; KB-V1 MDR tox: inactive; MCF10A rerep: 23%; KB-3-1 cytotox: inactive; SW480 rerep: 25%

How did CCCN(CCC)C(=O)CCSCCC(=O)N(CCC)CCC do in these assays?
HT1080NT lethal: 3%; HT1080 IDH1KD tx: 9%; KB-V1 MDR tox: 18µM*; MCF10A rerep: 1%; KB-3-1 cytotox: inactive; SW480 rerep: -1%

How did CC(C)(C)NS(=O)(=O)c1ccc(CCC(=O)Nc2cc(Cl)ccc2Oc2ccccc2)cc1 do in these assays?
HT1080NT lethal: -5%; HT1080 IDH1KD tx: -14%; KB-V1 MDR tox: inactive; MCF10A rerep: -11%; KB-3-1 cytotox: inactive; SW480 rerep: -4%

How did COc1ccc(NC(=O)CCCn2c(=O)c3sccc3n(Cc3ccc(C)cc3)c2=O)cc1 do in these assays?
HT1080NT lethal: -12%; HT1080 IDH1KD tx: -21%; KB-V1 MDR tox: inactive; MCF10A rerep: inconclusive; KB-3-1 cytotox: inactive; SW480 rerep: -2%

What do the screens show for `COc1ccc(-c2sc3ccc(N4CCOCC4)cc3c2C#CCCO)cc1`?
HT1080NT lethal: 23µM*; HT1080 IDH1KD tx: 23µM*; KB-V1 MDR tox: inconclusive; MCF10A rerep: inconclusive; KB-3-1 cytotox: inconclusive; SW480 rerep: 12%

Results for CCn1nc(NC(=O)Cc2ccc(OC)cc2)c2cc3cc(C)ccc3nc21 ?
HT1080NT lethal: 13%; HT1080 IDH1KD tx: 0%; KB-V1 MDR tox: inactive; MCF10A rerep: 1.8µM*; KB-3-1 cytotox: inconclusive; SW480 rerep: 7.3µM*

What do the screens show for `COc1cc(C(=O)N2CCc3ccccc32)cc(OC)c1OC`?
HT1080NT lethal: -14%; HT1080 IDH1KD tx: -6%; KB-V1 MDR tox: inactive; MCF10A rerep: 20%; KB-3-1 cytotox: inactive; SW480 rerep: 23%

How did COc1ccc(Nc2ccc3c(c2)=NC2(CCCCC2)[N+]=3[O-])cc1 do in these assays?
HT1080NT lethal: inconclusive; HT1080 IDH1KD tx: inconclusive; KB-V1 MDR tox: inconclusive; MCF10A rerep: 13µM*; KB-3-1 cytotox: 15µM*; SW480 rerep: 4µM*

Assay outcomes from PubChem.
